Source: PubChem BioAssay
Calls of active or inactive are those of the source.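 Rule for the calls, unless noted: active = compound raises insulin release from rat beta cells at 5 mM glucose, no numeric limit stated; inactive = the rest.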

Key:
[1] = stimulators of insulin release from INS-1E, primary screen, cell-based, 5 mM glucose, NPC library (AID 1117329); conditions: rat INS-1E insulin secretion, at 10 µM, stronger effect = higher value
[2] = growth inhibition of GSK3B-pretreated HCT116 cells – cell-based, CellTiter-Glo, 0.2 to 20 µM (AID 1117336;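 active = compounds lowering colon cancer cell viability after pretreatment blocking the GSK3B kinase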); conditions: HCT116 viability after GSK3B inhibitor, at 20 µM, stronger effect = higher value
[3] = inhibition of endothelial tube formation, primary screen, imaging, VEGF stimulated, CD31 staining, tube area, NPC library (AID 1117340;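 active = compound that reduces growth-factor-driven endothelial tube area in a mixed cell culture, no cutoff stated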); conditions: VEGF-stimulated ADSC/ECFC co-culture, at 10 µM, stronger effect = higher value
[4] = GLP1 release stimulators, primary, NCI-H716, NPC library (AID 1117341;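 active = compound raises GLP1 secretion from the human gut endocrine cells, with no numeric limit stated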); conditions: NCI-H716 cells, at 10 µM, stronger effect = higher value
[5] = HCT116 colon cancer cell growth inhibition, primary screen, CellTiter-Glo luminescence, NPC library (AID 1117342;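 active = compounds that lower survival of HCT116 colon cancer cells in the luminescence readout, no numeric limit stated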); conditions: at 20 µM (top of the series)
[6] = reduced SW480 viability measured with CellTiter-Glo, NPC library, primary (AID 1117343;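 active = compounds that lower viability of the colon cancer cells in the luminescence readout, with no numeric limit stated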); conditions: CellTiter-Glo luminescence; at 20 µM (top of the series)
[7] = NPC library primary testing for decreased DLD-1 cell viability via CellTiter-Glo (AID 1117346;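 active = compounds that lower survival of DLD-1 colon cancer cells in the luminescence readout, no cutoff given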); conditions: DLD-1 viability, CellTiter-Glo luminescence; at 20 µM (top of the series)
[8] = biological target: 6-phosphogluconate dehydrogenase, decarboxylating (Homo sapiens) (UniProt P52209); assay: inhibition of human phosphogluconate dehydrogenase – biochemical, recombinant enzyme, NADPH absorbance, primary screen (AID 1159550;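 active = at least 20% inhibition of 6-phosphogluconate dehydrogenase activity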); conditions: recombinant 6PGD, NADPH absorbance 341 nm; at 10 µM; stronger effect = higher value
[9] = EMT-state selective cytotoxicity in co-culture – imaging, PC-3E GFP, TEM4-18 mCherry, primary screen (AID 1345086;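 active = compounds killing one labelled cell type while sparing the other, by normalised counts and ratio limits, not self-fluorescent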;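 for all read-outs here: cells exposed to compound for 72 h before imaging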;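 for red/green cell ratio (normalised): normalised mesenchymal count divided by normalised epithelial count so high means epithelial killing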); conditions: PC-3E GFP / TEM4-18 mCherry co-culture, imaging cell counts, at 1 µM; for red/green cell ratio (normalised): actives lie on both sides, counts scaled to control wells, 1 = unselective
[10] = measured here: epithelial PC-3E GFP cell survival
[11] = measured here: mesenchymal TEM4-18 mCherry cell survival

Chain of 6-phosphogluconate dehydrogenase, decarboxylating (Homo sapiens) (P52209 whole entry, looked up): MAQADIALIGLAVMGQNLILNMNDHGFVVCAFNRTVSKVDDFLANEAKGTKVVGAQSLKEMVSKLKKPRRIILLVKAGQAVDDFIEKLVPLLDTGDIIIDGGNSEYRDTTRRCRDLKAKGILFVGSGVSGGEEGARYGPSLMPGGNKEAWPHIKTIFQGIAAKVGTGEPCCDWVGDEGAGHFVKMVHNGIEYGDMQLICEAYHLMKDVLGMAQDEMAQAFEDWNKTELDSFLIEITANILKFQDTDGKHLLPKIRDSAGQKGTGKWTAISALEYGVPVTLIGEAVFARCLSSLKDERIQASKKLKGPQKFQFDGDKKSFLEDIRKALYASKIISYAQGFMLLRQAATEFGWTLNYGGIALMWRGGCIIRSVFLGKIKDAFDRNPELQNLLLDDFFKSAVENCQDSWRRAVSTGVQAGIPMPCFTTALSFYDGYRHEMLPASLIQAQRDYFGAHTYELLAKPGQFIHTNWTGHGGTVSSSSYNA

Row | Compound | insulin secretion stimulation [1] | viability decrease [2] | tube area decrease [3] | GLP1 secretion stimulation [4] | inhibition of viability [5] | viability decrease (inhibition) [6] | viability decrease (inhibition) [7] | inhibition [8] | red/green cell ratio (normalised) [9] | normalised cell number [9, 10] | normalised cell number [9, 11]
1 | O=C1NCC2(CCN(CCc3ccccc3)CC2)O1 | -0.9% (inactive) | 1.6% (inactive) | 18.6% (inactive) | 0% (inactive) | 8.9% (inactive) | 48% (inactive) | -32.8% (inactive) | 13.7% (inactive) | 0.97 (inactive) | 1.16 | 1.12
2 | CC(=O)Oc1cccc2c1C(=O)c1c(OC(C)=O)cc(C(=O)O)cc1C2=O | 1.8% (inactive) | 106% (active) | 6.3% (active) | -2% (inactive) | 100% (active) | 59.1% (active) | 64.3% (active) | -1.78% (inactive) | 0.93 (inactive) | 1.07 | 0.99
3 | CCN(CC)CCNC(=O)c1ccc(NC(C)=O)cc1 | 0.3% (inactive) | 23% (inactive) | 23.1% (inactive) | 1.6% (inactive) | 18.3% (inactive) | 25.6% (inactive) | 19.5% (inactive) | 3.51% (inactive) | 1.26 (inactive) | 0.89 | 1.13
4 | O=C1C(O)=C(O)C(=O)C(O)=C1O | 1.9% (inactive) | -21% (inactive) | -10.5% (inactive) | -1.5% (inactive) | -0.4% (inactive) | 27.9% (inactive) | 23.1% (inactive) | 10.5% (inactive) | 1.1 (inactive) | 1.02 | 1.12
5 | CCCCCCCCCCCCCCCCOP(=O)([O-])OCC[N+](C)(C)C | 0% (inactive) | 100% (active) | 12.2% (inactive) | 2.7% (inactive) | 100% (active) | 120% (active) | 103% (active) | 17% (inactive) | 0.8 (inactive) | 1.32 | 1.06
6 | CN1CCC(=C2c3ccccc3Sc3ccccc32)CC1 | 28.8% (active) | 77.2% (active) | 51.9% (active) | -3.3% (inactive) | 36.4% (inactive) | 80.2% (active) | 23.6% (inactive) | 13.2% (inactive) | 1.08 (inactive) | 1.03 | 1.11
7 | O=c1ccc2ccccc2o1 | -1.8% (inactive) | 3.65% (inactive) | -29.2% (inactive) | 2.9% (inactive) | 12.6% (inactive) | 19.6% (inactive) | 6% (inactive) | -18.6% (inactive) | 1.12 (inactive) | 0.98 | 1.1
8 | Cc1cc(CC(=O)O)n(C)c1C(=O)c1ccc(Cl)cc1 | 2.6% (inactive) | -27.2% (inactive) | 15.1% (inactive) | -1.1% (inactive) | 1.13% (inactive) | 14.7% (inactive) | -17.6% (inactive) | -4.85% (inactive) | 0.89 (inactive) | 1.1 | 0.98
9 | Cc1ccccc1OCC(O)CO (stereo not given) | -1.2% (inactive) | -10.2% (inactive) | -4.1% (inactive) | -0.8% (inactive) | -20.4% (inactive) | 0.7% (inactive) | -25.4% (inactive) | 7.3% (inactive) | 1.04 (inactive) | 1.05 | 1.1
10 | CC(C)(Oc1ccc(CCNC(=O)c2ccc(Cl)cc2)cc1)C(=O)O | 0.4% (inactive) | -10.3% (inactive) | -25.4% (inactive) | -1.3% (inactive) | 4.05% (inactive) | -13.9% (inactive) | -20.8% (inactive) | 4.98% (inactive) | 1.21 (inactive) | 1.03 | 1.25
11 | CC(=O)OC(C)C[N+](C)(C)C (stereo not given) | -0.3% (inactive) | -1.9% (inactive) | 4.4% (inactive) | 5.7% (active) | -6.13% (inactive) | -21.3% (inactive) | -8.2% (inactive) | 19.2% (inactive) | 1.16 (inactive) | 0.97 | 1.13
12 | CCCCCCCCNC(C)C(O)c1ccc(SC(C)C)cc1 (stereo not given) | -0.1% (inactive) | 101% (active) | 45.2% (active) | 38.4% (active) | 102% (active) | 142% (active) | 103% (active) | 12% (inactive) | 1.4 (inactive) | 0.68 | 0.96
13 | O=C1c2ccccc2C(=O)C1c1ccccc1 | -1.2% (inactive) | -5.45% (inactive) | -11% (inactive) | 2.1% (inactive) | -1% (inactive) | 1.3% (inactive) | -4.85% (inactive) | 8.94% (inactive) | 1.05 (inactive) | 1.09 | 1.15
14 | CC(=O)OCC(COC(C)=O)OC(C)=O | 0.7% (inactive) | -25.5% (inactive) | -8.3% (inactive) | 0.1% (inactive) | -1.2% (inactive) | -5.5% (inactive) | -3.8% (inactive) | 1.31% (inactive) | 1.26 (inactive) | 0.97 | 1.22
15 | CCCCN(CCCC)CCCOC(=O)c1ccc(N)cc1 | 0.7% (inactive) | -47.6% (inactive) | 18.7% (inactive) | 0.7% (inactive) | 15% (inactive) | 21.3% (inactive) | -4.6% (inactive) | -3.82% (inactive) | 1.16 (inactive) | 1.04 | 1.2
